Common to all, as to assay: protein-binding microarray (PBM); PBM: ~300 nM protein, 6 mM HEPES pH 7.8, 80 mM KCl, 0.5 mM EDTA, 0.5 mM EGTA, 6% glycerol, 35 ng/ul poly-dIdC, 1% milk, 1 h, room temperature; Ap Aiptasia and Nv Nematostella (sea anemones) / Co Capsaspora / Aq Amphimedon (sponge) / Dm Drosophila / Hu human; RHD is the Rel homology domain; high values mean tight binding
Common to all, as to conditions: dsDNA, one strand shown

In assay [1] the target is T1, GST-Ap-NF-kB RHD (Exaiptasia pallida (Aiptasia), UniProt A0A913YAJ5 2-422).
T1 sequence: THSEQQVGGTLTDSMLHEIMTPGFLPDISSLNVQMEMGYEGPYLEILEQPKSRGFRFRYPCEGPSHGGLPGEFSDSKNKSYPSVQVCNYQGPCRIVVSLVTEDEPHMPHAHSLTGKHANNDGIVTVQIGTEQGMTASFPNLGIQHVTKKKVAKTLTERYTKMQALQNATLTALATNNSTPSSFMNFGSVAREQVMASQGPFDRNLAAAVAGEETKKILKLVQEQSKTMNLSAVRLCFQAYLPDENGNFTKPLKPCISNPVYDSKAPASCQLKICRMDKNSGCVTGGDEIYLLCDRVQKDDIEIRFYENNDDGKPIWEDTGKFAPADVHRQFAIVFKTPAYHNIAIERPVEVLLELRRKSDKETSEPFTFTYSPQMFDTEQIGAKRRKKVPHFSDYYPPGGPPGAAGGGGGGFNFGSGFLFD

Assay [2] addresses T2, GST-Nv-NF-kB (Cys allele) (Nematostella vectensis, UniProt E5G601 2-411).
T2 sequence: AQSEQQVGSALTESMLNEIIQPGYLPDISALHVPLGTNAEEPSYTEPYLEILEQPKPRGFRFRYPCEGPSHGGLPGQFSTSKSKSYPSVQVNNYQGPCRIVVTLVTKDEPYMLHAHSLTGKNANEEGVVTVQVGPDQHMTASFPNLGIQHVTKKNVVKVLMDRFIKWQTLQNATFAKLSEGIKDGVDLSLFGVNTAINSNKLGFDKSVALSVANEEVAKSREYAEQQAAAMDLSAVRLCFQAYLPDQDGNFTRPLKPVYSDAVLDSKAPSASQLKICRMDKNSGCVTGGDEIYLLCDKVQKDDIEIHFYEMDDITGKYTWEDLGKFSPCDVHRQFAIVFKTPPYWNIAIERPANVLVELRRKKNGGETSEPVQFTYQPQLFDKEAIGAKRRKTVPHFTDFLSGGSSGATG

The target of assay [3] is T3, GST-Nv-NF-kB (Ser allele) (Nematostella vectensis, UniProt A7UNT2 2-411).
T3 sequence: T2 sequence with Q21R, C66S, S207N, E215Q, V217A, E225K, A268E, D399E

Assay [4] concerns the target T4, GST-Co-NF-kB (Capsaspora owczarzaki, UniProt F1ARL5 200-546).
T4 sequence: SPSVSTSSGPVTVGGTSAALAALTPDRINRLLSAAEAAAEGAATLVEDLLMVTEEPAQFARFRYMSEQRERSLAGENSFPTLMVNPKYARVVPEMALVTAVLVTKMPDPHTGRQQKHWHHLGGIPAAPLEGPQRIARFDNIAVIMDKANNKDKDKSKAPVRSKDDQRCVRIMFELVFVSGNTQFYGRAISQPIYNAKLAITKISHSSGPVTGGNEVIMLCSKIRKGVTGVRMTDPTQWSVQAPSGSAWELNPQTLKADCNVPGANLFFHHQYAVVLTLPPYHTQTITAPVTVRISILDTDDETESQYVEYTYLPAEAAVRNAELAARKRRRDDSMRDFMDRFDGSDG

The target in assay [5] is T5, GST-Dm-Relish (Drosophila melanogaster, UniProt Q94527 99-473).
T5 sequence: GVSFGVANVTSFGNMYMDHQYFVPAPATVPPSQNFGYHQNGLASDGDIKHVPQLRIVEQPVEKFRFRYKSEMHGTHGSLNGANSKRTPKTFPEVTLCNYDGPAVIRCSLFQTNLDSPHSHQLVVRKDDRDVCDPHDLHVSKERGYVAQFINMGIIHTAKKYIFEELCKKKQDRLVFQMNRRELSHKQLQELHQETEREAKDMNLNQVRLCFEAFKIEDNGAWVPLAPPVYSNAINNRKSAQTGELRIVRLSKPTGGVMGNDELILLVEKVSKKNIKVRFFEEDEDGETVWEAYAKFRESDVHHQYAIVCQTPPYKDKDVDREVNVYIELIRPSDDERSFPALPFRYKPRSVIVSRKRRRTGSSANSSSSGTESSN

For assay [6], the target named is T6, GST-Aq-NF-kB (Amphimedon queenslandica, UniProt A9Y5G7 2-389).
T6 sequence: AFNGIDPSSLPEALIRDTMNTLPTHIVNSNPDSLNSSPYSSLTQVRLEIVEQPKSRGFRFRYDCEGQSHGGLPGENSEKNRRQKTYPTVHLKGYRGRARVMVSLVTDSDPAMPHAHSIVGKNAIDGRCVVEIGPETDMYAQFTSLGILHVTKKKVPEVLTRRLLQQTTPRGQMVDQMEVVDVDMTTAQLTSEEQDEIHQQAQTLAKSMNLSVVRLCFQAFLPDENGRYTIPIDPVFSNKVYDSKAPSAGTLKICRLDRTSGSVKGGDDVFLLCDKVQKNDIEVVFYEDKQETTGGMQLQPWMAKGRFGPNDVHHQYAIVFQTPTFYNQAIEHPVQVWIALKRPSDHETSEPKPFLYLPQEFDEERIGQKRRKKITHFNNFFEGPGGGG

For assay [7], the target named is GST-Hu-p50 (Homo sapiens, UniProt P19838 7-356).

The record followed here is article PMC5700166.

Numbering of substitutions follows the chain as printed.

GST-Hu-p50, sequence (P19838 7-356): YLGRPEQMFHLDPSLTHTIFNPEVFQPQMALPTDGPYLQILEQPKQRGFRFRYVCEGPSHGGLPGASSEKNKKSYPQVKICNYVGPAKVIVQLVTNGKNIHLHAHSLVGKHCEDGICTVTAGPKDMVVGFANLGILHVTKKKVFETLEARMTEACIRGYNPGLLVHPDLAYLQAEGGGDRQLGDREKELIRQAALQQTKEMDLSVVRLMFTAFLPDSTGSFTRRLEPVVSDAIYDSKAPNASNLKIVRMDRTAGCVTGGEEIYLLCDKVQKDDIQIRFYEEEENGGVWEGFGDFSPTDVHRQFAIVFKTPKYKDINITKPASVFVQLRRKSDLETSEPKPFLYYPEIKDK

Take “CCGATTAACATCAAGGGAAATCCTGATGTTAATCGGGTCTTGATTCGCTTGACGCTGCTG”: the binding signal in assay [1] was determined as 5.35 z-score; in assay [2], 7.47 z-score; in assay [3], 6.52 z-score; in assay [4], 3.33 z-score; in assay [5] it was 6.05 z-score; in assay [6], 6.57 z-score. This sequence displayed a binding signal in assay [7] of 4.65 z-score.
“CCGATTAACATCAGGGGACGTACTGATGTTAATCGGGTCTTGATTCGCTTGACGCTGCTG”: the binding signal is 4.18 z-score in assay [1]; 3.48 z-score in assay [2]; 3.58 z-score in assay [3]; 2.33 z-score in assay [4]; 6.95 z-score in assay [5]; 4.39 z-score in assay [6]. The same sequence registered a binding signal in assay [7] of 3.75 z-score.
In the case of “CCGATTAACATCAAAGTATCCCCTGATGTTAATCGGGTCTTGATTCGCTTGACGCTGCTG”, the binding signal came out at 6.1 z-score in assay [1]; 5.64 z-score in assay [2]; 7.21 z-score in assay [3]; 5.48 z-score in assay [4]; 3.47 z-score in assay [5]; 4.4 z-score in assay [6]. The binding signal in assay [7] turned out to be 4.64 z-score.
For the sequence “CCGATTAACATCAAAGAAACCCCTGATGTTAATCGGGTCTTGATTCGCTTGACGCTGCTG”, the binding signal in assay [1] was found to be 6 z-score; in assay [2], 5.33 z-score; in assay [3], 5.11 z-score; in assay [4], 1.95 z-score; in assay [5], 6.23 z-score; in assay [6] it was 5.01 z-score. In assay [7], this sequence displayed a binding signal of 5.25 z-score.
For the sequence “CCGATTAACATCAAAACTCCCCGTGATGTTAATCGGGTCTTGATTCGCTTGACGCTGCTG”, the binding signal in assay [1] worked out at 7.7 z-score; in assay [2], 6.47 z-score; in assay [3], 6.9 z-score; in assay [4] it was 5.87 z-score; in assay [5] it was 7.5 z-score; in assay [6], 6.24 z-score. Further, the binding signal in assay [7] came out at 5.74 z-score.
For the sequence “CCGATTAACATCAAGGGAAATTCTGATGTTAATCGGGTCTTGATTCGCTTGACGCTGCTG”, the binding signal was determined as 5.74 z-score in assay [1]; 8.12 z-score in assay [2]; 7.46 z-score in assay [3]; 4.57 z-score in assay [4]; 3.68 z-score in assay [5]; 6.88 z-score in assay [6]. The binding signal in assay [7] was found to be 5.4 z-score.
In the case of “CCGATTAACATCAGGGGAATAACTGATGTTAATCGGGTCTTGATTCGCTTGACGCTGCTG”, the binding signal in assay [1] is 6.5 z-score; in assay [2] it was 8.18 z-score; in assay [3], 7.95 z-score; in assay [4], 7.09 z-score; in assay [5], 9.39 z-score; in assay [6], 6.98 z-score. In assay [7], this sequence registered a binding signal of 5.61 z-score.
As for “CCGATTAACATCAGCATTCCCCCTGATGTTAATCGGGTCTTGATTCGCTTGACGCTGCTG”, the binding signal in assay [1] amounted to 7.2 z-score; in assay [2], 7.59 z-score; in assay [3] it was 7.61 z-score; in assay [4], 6.59 z-score; in assay [5] it was 4.53 z-score; in assay [6], 5.57 z-score. Besides, the binding signal in assay [7] is 6.18 z-score.
For “CCGATTAACATCAAGGGGTTTTCTGATGTTAATCGGGTCTTGATTCGCTTGACGCTGCTG”, the binding signal in assay [1] amounted to 7.68 z-score; in assay [2] it was 7.5 z-score; in assay [3], 6.68 z-score; in assay [4], 1.68 z-score; in assay [5] it was 7.2 z-score; in assay [6], 6.95 z-score. Also, in assay [7], the binding signal was 6.56 z-score.
As for “CCGATTAACATCAAGGGGGAAACTGATGTTAATCGGGTCTTGATTCGCTTGACGCTGCTG”, the binding signal in assay [1] was 7.59 z-score; in assay [2], 7.46 z-score; in assay [3] it was 9.77 z-score; in assay [4], 8.9 z-score; in assay [5], 4.03 z-score; in assay [6], 5.71 z-score. The sequence further came in with a binding signal in assay [7] of 7.63 z-score.
On to “CCGATTAACATCACCCGCCCCCCTGATGTTAATCGGGTCTTGATTCGCTTGACGCTGCTG”, for which the binding signal was found to be 4.08 z-score in assay [1]; 4.08 z-score in assay [2]; 2.95 z-score in assay [3]; 4.02 z-score in assay [4]; 4.78 z-score in assay [5]; 4.22 z-score in assay [6]. Also, the binding signal in assay [7] came out at 3.85 z-score.
As for “CCGATTAACATCACGAAACCCCCTGATGTTAATCGGGTCTTGATTCGCTTGACGCTGCTG”, the binding signal turned out to be 8.57 z-score in assay [1]; 6.39 z-score in assay [2]; 7.65 z-score in assay [3]; 2.69 z-score in assay [4]; 8.51 z-score in assay [5]; 6.37 z-score in assay [6]. Moreover, the binding signal in assay [7] was 7.11 z-score.
